From PubChem BioAssay (NCI) come the findings set out here.

SMILES strings stand for the structures. The panel holds about 83,000 compounds, 20% with a hit somewhere; the sample as a whole holds those more often.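 For each line, cells grew in 96-well plates with the test compound present at a single concentration for 48 hours.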 Active and inactive are the calls of the source. How the source made its calls: active means growth percent below 10; inactive means the rest.

For this test, the system named is SNB-75 CNS. The test is described as follows: NCI-60 one-dose screen, 48 h (100 = growth as untreated, 0 = no growth, -100 = all killed). The note with it: 10 µM unless noted.
Turning to `COc1ccccc1Cn1cc2c(c1)-c1oncc1CC2`, the growth is 13.7% (inactive).

Regarding `CC1=NN(c2cccc(Cl)c2)C(=O)/C1=C\c1cn(-c2nc(N3CCOCC3)nc(N3CCOCC3)n2)c2ccccc12`, the growth is 86.4% (inactive).

Turning to `NC(=O)c1c(Nc2ccccc2)nn2cc(-c3nc4ccccc4s3)c(N)nc12`, the growth was 88.9% (inactive).

In the case of `COc1cc(/C(=C2/O[C@@H]([C@H]3COC(C)(C)O3)[C@H]3OC(C)(C)O[C@@H]23)c2ccc3c(c2)OCO3)cc(OC)c1OC`, the growth was 51.8% (inactive).

Regarding `O=C(N/N=C/c1coc2ccccc2c1=O)c1cc2oc(-c3ccccc3)cc2[nH]1`, the growth is 83.8% (inactive).

Take `CCCCCCCCCC[N+](C)(C)C`: the growth is -22.8% (active).

As for `CCCCCCC(=O)C(C)C`, the growth was 95.1% (inactive).

As for `CCCC(=O)NNc1[nH]c(-c2ccc(OC)cc2)cc1C(=O)OCC`, the growth was 122% (inactive).

Consider `O=C1c2cc([N+](=O)[O-])ccc2-c2cc(Cl)c(NC(=O)C(F)(F)F)cc21`, for which the growth was 91.1% (inactive).

Regarding `N=C(c1ccccc1)N(Cc1ccccc1)Cc1ccccc1`, the growth was 97.7% (inactive).

As to `CSCc1ncc(-c2ccc(C(F)(F)F)cc2)c(NC2CCCCCC2)n1`, the growth is 71.6% [25 µM] (inactive).

As to `O=C(Nc1cccc(Cn2c(=O)[nH]c3ccc(Oc4ncccn4)cc3c2=O)c1)c1ccc(Cl)cc1`, the growth is 50.9% (inactive).

For `CC[C@H](Nc1ncnc2nc[nH]c12)c1nc2cccc(NCc3ccc(C(=O)NO)o3)c2c(=O)n1-c1ccccc1`, the growth was 71.6% (inactive).

As for `CCCCCCCCCC[N+](C)(C)N`, the growth is 78.9% (inactive).

`C=C(C)C(C(=O)OCC)(C(=O)OCC)C(C)C`: the growth was 86.5% (inactive).

On to `COC1=CC(c2ccc[nH]2)=N/C1=C\c1[nH]c(C)c(C(=O)CCCCC(=O)NC(C)(C)C)c1C`, for which the growth is 41.5% (inactive).

Turning to `COc1ccc(NC(=O)/C=C(C)/C=C/C=C(C)/C=C/C2=C(C)CCCC2(C)C)cc1`, the growth was 66.3% (inactive).

On to `CCCCCCCCc1ccc(OCCOCC[N+](C)(C)CC)cc1` (tested in a mixture with another compound), for which the growth is 9.08% (active).

On to `COc1cc2c(cc1OC)C(Cc1cc(OC)c(OC)cc1[N+](=O)[O-])=NCC2`, for which the growth was 88.2% (inactive).

On to `O=C1CCNC1`, for which the growth was 100% (inactive).

In the case of `COc1ccc(-c2nnc(SCC(=O)Nc3ccc(C(=O)/C=C/c4cc(OC)c(OC)c(OC)c4)cc3)n2-c2ccccc2)cc1OC`, the growth is -22% [100 µM] (active).

As for `O=S(=O)(O)c1ccc2c(c1)Sc1cc(S(=O)(=O)O)ccc1O2`, the growth was 93.2% (inactive).

Turning to `Cc1ccc(S(=O)(=O)Nc2cccc(Cn3c(=O)[nH]c4ccc(Oc5ncccn5)cc4c3=O)c2)cc1`, the growth is 78.9% (inactive).

Turning to `CCCCCCCCCCC(C[N+](C)(C)C/C=C/c1ccccc1)C(O)c1ccccc1` (stereo not given), the growth is 5.59% (active).

For the compound `COc1ccc(/C=C2\CCCC3=C2N=C2SC=NN2C3c2ccc(OC)c(OC)c2)cc1OC` (stereo not given), the growth is 40.1% (inactive).

As for `COc1cc(CCNc2cnc3cc(N)cc(N)c3n2)cc(OC)c1`, the growth is 98.8% (inactive).

For the compound `O=C(CCl)c1ccc2c(c1)CCCC2`, the growth is 114% (inactive).

Regarding `Cc1ccc(C(=O)Nc2ccc(CN3CCN(C)CC3)c(C(F)(F)F)c2)cc1C#Cc1cnc(N)c2ccc(F)cc12`, the growth was -70.4% (active).

On to `Cc1ccc(C(=O)Nc2ccc(CN3CCN(C)CC3)c(C(F)(F)F)c2)cc1C#Cc1cncc2ncccc12`, for which the growth was -83.9% (active).

Consider `O=C(Nc1ccc(-n2cc(-c3ccncc3)c(-c3ccc(Cl)c(O)c3)n2)cc1)c1cc(C(F)(F)F)cc(C(F)(F)F)c1`, for which the growth was 12.2% (inactive).

Regarding `CCCCCCCCCC(C)NC(=O)CCl` (stereo not given), the growth is 69.8% (inactive).

Turning to `COc1ccc(C(=O)CN2C(=O)NC(c3ccccc3)(c3ccccc3)C2=O)cc1`, the growth was 86.7% (inactive).

For `CCCCCCCCC(=O)Nc1ccc(O)cc1`, the growth was 76.8% (inactive).

On to `COc1ccc(-c2nc(SCC(C)C)nc(Nc3ccccc3)c2C#N)cc1`, for which the growth is 89% (inactive).

`N#Cc1ccc(NC2c3ccccc3CC2O)cc1` (stereo not given): the growth is 91.5% (inactive).

For `N#CCCCCCCCCCCC#N`, the growth is 103% (inactive).

In the case of `CCOC(=O)c1ccc2n1CCCc1cnc(NC(C)=O)nc1-2`, the growth was 85.5% (inactive).

In the case of `O=C(/C(Br)=C/c1ccccc1)c1ccccc1`, the growth was 80.3% (inactive).

For the compound `COc1ccc2c(N)ncc(C#Cc3cc(C(=O)Nc4ccc(CN5CCN(C)CC5)c(C(F)(F)F)c4)cnc3C)c2c1`, the growth was -11.1% (active).

Consider `CCCCCCCCCCCC(=O)OC(C)C(=O)Nc1ccccc1` (stereo not given), for which the growth was 71.9% (inactive).
